Laboratory results published in PubChem BioAssay (NCI).
Compounds without any hit were thinned out: in the full panel of roughly 83,000, 20% have a hit.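 Method: cells in 96-well plates; compound added at one concentration; 48 h incubation; percent growth measured; values under 10 scored active.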 Active and inactive are the calls of the source.

Key:
Assay in all cases: NCI-60 one-dose screen, 48 h (100 = growth as untreated, 0 = no growth, -100 = all killed)
Conditions in all cases: 10 µM unless noted
NCI-H23 lung = test system: NCI-H23 lung
NCI-H226 lung = test system: NCI-H226 lung
NCI-H322M lung = test system: NCI-H322M lung
HOP-62 NSCLC = test system: HOP-62 NSCLC
NCI-H460 lung = test system: NCI-H460 lung
HOP-92 NSCLC = test system: HOP-92 NSCLC
NCI-H522 lung = test system: NCI-H522 lung
A549/ATCC NSCLC = test system: A549/ATCC NSCLC
786-0 renal = test system: 786-0 renal
COLO 205 colon = test system: COLO 205 colon
DU-145 prostate = test system: DU-145 prostate
K-562 leukemia = test system: K-562 leukemia
MALME-3M melanoma = test system: MALME-3M melanoma
MDA-MB-231 breast = test system: MDA-MB-231 breast
RXF 393 renal = test system: RXF 393 renal
SF-268 CNS = test system: SF-268 CNS
SF-295 CNS = test system: SF-295 CNS
SF-539 CNS = test system: SF-539 CNS
UACC-257 melanoma = test system: UACC-257 melanoma
M14 melanoma = test system: M14 melanoma

Measured: growth

Cc1ccc(S(=O)(=O)OCC#CCOS(=O)(=O)c2ccc(C)cc2)cc1
active: HOP-62 NSCLC -12.9% | NCI-H522 lung -65.4% | MALME-3M melanoma -65.9%
inactive: NCI-H23 lung 59.3% | NCI-H226 lung 84.3% | NCI-H322M lung 93.9% | NCI-H460 lung 13.4% | HOP-92 NSCLC 40.2% | A549/ATCC NSCLC 17.1% | 786-0 renal 74.5% | COLO 205 colon 52.6% | DU-145 prostate 52.2% | K-562 leukemia 40.2% | MDA-MB-231 breast 57.9% | RXF 393 renal 58.6% | SF-268 CNS 53.8% | SF-295 CNS 42.2% | SF-539 CNS 81.9% | UACC-257 melanoma 66.8% | M14 melanoma 43.6%

COc1ccc(-c2cc(-c3cccnc3)nc3sc4c(N)c(C(C)=O)c(-c5ccccc5)nc4c23)cc1OC
inactive: NCI-H23 lung 66.7% | NCI-H226 lung 94.3% | NCI-H322M lung 90.5% | HOP-62 NSCLC 76.5% | NCI-H460 lung 78% | HOP-92 NSCLC 61.9% | NCI-H522 lung 56.6% | A549/ATCC NSCLC 69% | 786-0 renal 68.9% | COLO 205 colon 94.8% | DU-145 prostate 80.9% | K-562 leukemia 32.3% | MALME-3M melanoma 93.3% | MDA-MB-231 breast 51.5% | RXF 393 renal 50.1% | SF-268 CNS 69.6% | SF-295 CNS 48.7% | SF-539 CNS 52.8% | UACC-257 melanoma 92.3% | M14 melanoma 104%

Cc1cc(N2CCN(CC(=O)Nc3ccc4c(ccn4Cc4ccccc4)c3)CC2)nc(N2CCOCC2)n1
inactive: NCI-H23 lung 83.8% | NCI-H226 lung 84.3% | NCI-H322M lung 90.4% | HOP-62 NSCLC 91.1% | NCI-H460 lung 95.2% | HOP-92 NSCLC 45.4% | NCI-H522 lung 73.8% | A549/ATCC NSCLC 73.6% | 786-0 renal 84.6% | COLO 205 colon 98.2% | DU-145 prostate 95.4% | K-562 leukemia 60.5% | MALME-3M melanoma 85.7% | MDA-MB-231 breast 93.4% | RXF 393 renal 63.9% | SF-268 CNS 92.9% | SF-295 CNS 84% | SF-539 CNS 98.2% | UACC-257 melanoma 80.2% | M14 melanoma 90.1%

CC(O)Cc1c[nH]c(=O)[nH]c1=O (stereo not given)
inactive: NCI-H23 lung 102% | NCI-H226 lung 109% | NCI-H322M lung 132% | NCI-H460 lung 103% | HOP-92 NSCLC 111% | NCI-H522 lung 110% | A549/ATCC NSCLC 93.7% | 786-0 renal 109% | DU-145 prostate 97.9% | K-562 leukemia 126% | MALME-3M melanoma 142% | MDA-MB-231 breast 112% | RXF 393 renal 192% | SF-268 CNS 90% | SF-295 CNS 112% | SF-539 CNS 110% | UACC-257 melanoma 92.7% | M14 melanoma 102%
active: HOP-62 NSCLC -56.4% | COLO 205 colon -66.5%

C=C1C(=O)O[C@H]2[C@H]1CC/C(COC(=O)NCc1ccc(Cn3c(=O)sn(-c4ccc(I)cc4)c3=O)cc1)=C\CC[C@@]1(C)O[C@@H]21
active: NCI-H522 lung 2.14% | K-562 leukemia 7.33%
inactive: NCI-H23 lung 94.8% | NCI-H226 lung 89.6% | NCI-H322M lung 101% | HOP-62 NSCLC 97.8% | NCI-H460 lung 91.9% | HOP-92 NSCLC 54.9% | A549/ATCC NSCLC 94.9% | 786-0 renal 75.2% | COLO 205 colon 36.9% | DU-145 prostate 47.9% | MALME-3M melanoma 82.3% | MDA-MB-231 breast 73.5% | RXF 393 renal 61.2% | SF-268 CNS 87.1% | SF-295 CNS 99.8% | SF-539 CNS 98.7% | UACC-257 melanoma 75.7% | M14 melanoma 73.1%

Fc1ccc(/C=C/[C@@H]2C[C@@H](F)CCO2)cc1
inactive: NCI-H23 lung 104% | NCI-H226 lung 101% | NCI-H322M lung 82.1% | HOP-62 NSCLC 105% | NCI-H460 lung 99.7% | HOP-92 NSCLC 73.6% | NCI-H522 lung 91% | A549/ATCC NSCLC 106% | 786-0 renal 94.4% | COLO 205 colon 102% | DU-145 prostate 113% | K-562 leukemia 64.2% | MALME-3M melanoma 99.7% | MDA-MB-231 breast 98.2% | RXF 393 renal 96.4% | SF-268 CNS 104% | SF-295 CNS 94.8% | SF-539 CNS 103% | UACC-257 melanoma 93.9% | M14 melanoma 85.5%

CN(C)C1CN(C(=O)c2cc(-c3ccc4ncnc(N5CCc6cc(F)c(Cl)cc65)c4c3)cnc2N)C1
inactive: NCI-H23 lung 23.9% | NCI-H226 lung 30.7% | HOP-62 NSCLC 16.5% | NCI-H460 lung 12.7% | NCI-H522 lung 16.3% | COLO 205 colon 20.4% | K-562 leukemia 23.8% | MDA-MB-231 breast 27.8% | SF-268 CNS 18.4% | UACC-257 melanoma 16.4%
active: NCI-H322M lung 5.68% | HOP-92 NSCLC -15% | A549/ATCC NSCLC 6.53% | 786-0 renal 7.47% | DU-145 prostate 9.86% | MALME-3M melanoma -21.2% | RXF 393 renal -32% | SF-295 CNS 8.16% | SF-539 CNS -1.35% | M14 melanoma 9.34%

Nc1cccc(-c2ccc(COc3ccc(CC4SC(=O)NC4=O)cc3)cc2)c1 (stereo not given)
inactive: NCI-H23 lung 70.5% | NCI-H226 lung 94.1% | NCI-H322M lung 89.6% | HOP-62 NSCLC 48.4% | NCI-H460 lung 43.8% | HOP-92 NSCLC 42.3% | NCI-H522 lung 29.7% | A549/ATCC NSCLC 44.8% | 786-0 renal 77.9% | COLO 205 colon 101% | DU-145 prostate 83.2% | K-562 leukemia 21.6% | MALME-3M melanoma 42.5% | MDA-MB-231 breast 73.4% | RXF 393 renal 77.7% | SF-268 CNS 70.6% | SF-295 CNS 63.8% | SF-539 CNS 64.3% | UACC-257 melanoma 71% | M14 melanoma 36.5%
